{"source": "paper PMC8384837", "about": "“Expanding the binding specificity for RNA recognition by a PUF domain”", "test_in_all_cases": "yeast three-hybrid, YBZ-1, SC-Leu-His + 0.5 mM 3-AT, 4 days", "details_in_all_cases": "tags: N-Gal4 AD-HA kept; label: inside an RPR1-promoter hybrid RNA with tandem MS2 sites; ssRNA", "key": {"PUM1 PUF domain R1-KLR": {"molecular_target": "PUM1 PUF domain R1-KLR (Homo sapiens, UniProt Q14671 828-1176, S863K;R864L;Q867R)", "procedure,_shortened": "(§1)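 The interaction score is the log change in how often each variant appears, from input to selection. Frequencies came from PCR-amplified, Illumina-sequenced repeat regions of Pumilio-1 PUF domain libraries grown in strain YBZ-1 (LexA–MS2 coat fusion, HIS3 reporter) alongside matching RNA elements. Input plates were SC-Leu and selection plates were SC-Leu-His + 0.5 mM 3-AT, each for four days, and the log2 calculation used a pseudocount of 1 where a variant was absent.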"}, "PUM1 PUF domain R1-KRY": {"molecular_target": "PUM1 PUF domain R1-KRY (Homo sapiens, UniProt Q14671 828-1176, S863K;Q867Y)", "procedure,_shortened": "as §1"}, "PUM1 PUF domain R1-GWE": {"molecular_target": "PUM1 PUF domain R1-GWE (Homo sapiens, UniProt Q14671 828-1176, S863G;R864W;Q867E)", "procedure,_shortened": "as §1"}, "PUM1 PUF domain R6-WWG": {"molecular_target": "T1, PUM1 PUF domain R6-WWG (Homo sapiens, UniProt Q14671 828-1176, N1043W;Y1044W;Q1047G)", "T1 sequence": "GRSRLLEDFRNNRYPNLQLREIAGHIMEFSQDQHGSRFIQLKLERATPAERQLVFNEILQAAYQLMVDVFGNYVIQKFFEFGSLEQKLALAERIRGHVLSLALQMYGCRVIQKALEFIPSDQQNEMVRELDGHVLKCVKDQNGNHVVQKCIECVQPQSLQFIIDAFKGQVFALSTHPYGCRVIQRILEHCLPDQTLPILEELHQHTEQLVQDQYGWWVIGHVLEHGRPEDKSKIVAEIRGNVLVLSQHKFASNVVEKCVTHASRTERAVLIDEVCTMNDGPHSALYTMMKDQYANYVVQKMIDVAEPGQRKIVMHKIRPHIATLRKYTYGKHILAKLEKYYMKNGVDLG", "procedure,_shortened": "as §1"}, "PUM1 PUF domain R3-TRH": {"molecular_target": "PUM1 PUF domain R3-TRH (Homo sapiens, UniProt Q14671 828-1176, C935T;Q939H)", "procedure,_shortened": "as §1"}, "PUM1 PUF domain R8-HWI": {"molecular_target": "PUM1 PUF domain R8-HWI (Homo sapiens, UniProt Q14671 828-1176, N1122H;Y1123W;Q1126I)", "procedure,_shortened": "as §1"}, "PUM1 PUF domain R2-LWQ": {"molecular_target": "PUM1 PUF domain R2-LWQ (Homo sapiens, UniProt Q14671 828-1176, N899L;Y900W)", "procedure,_shortened": "as §1"}, "PUM1 PUF domain R6-YWL": {"molecular_target": "T2, PUM1 PUF domain R6-YWL (Homo sapiens, UniProt Q14671 828-1176, N1043Y;Y1044W;Q1047L)", "T2 sequence": "T1 sequence with W216Y, G220L", "procedure,_shortened": "as §1"}, "PUM1 PUF domain R3-VFF": {"molecular_target": "PUM1 PUF domain R3-VFF (Homo sapiens, UniProt Q14671 828-1176, C935V;R936F;Q939F)", "procedure,_shortened": "as §1"}, "PUM1 PUF domain R3-RTV": {"molecular_target": "PUM1 PUF domain R3-RTV (Homo sapiens, UniProt Q14671 828-1176, C935R;R936T;Q939V)", "procedure,_shortened": "as §1"}, "PUM1 PUF domain R5-GKN": {"molecular_target": "PUM1 PUF domain R5-GKN (Homo sapiens, UniProt Q14671 828-1176, C1007G;R1008K;Q1011N)", "procedure,_shortened": "as §1"}, "PUM1 PUF domain R5-LNA": {"molecular_target": "PUM1 PUF domain R5-LNA (Homo sapiens, UniProt Q14671 828-1176, C1007L;R1008N;Q1011A)", "procedure,_shortened": "as §1"}, "PUM1 PUF domain R3-FSK": {"molecular_target": "PUM1 PUF domain R3-FSK (Homo sapiens, UniProt Q14671 828-1176, C935F;R936S;Q939K)", "procedure,_shortened": "as §1"}, "PUM1 PUF domain R3-YYS": {"molecular_target": "PUM1 PUF domain R3-YYS (Homo sapiens, UniProt Q14671 828-1176, C935Y;R936Y;Q939S)", "procedure,_shortened": "as §1"}, "PUM1 PUF domain R1-SKR": {"molecular_target": "PUM1 PUF domain R1-SKR (Homo sapiens, UniProt Q14671 828-1176, R864K;Q867R)", "procedure,_shortened": "as §1"}, "PUM1 PUF domain R4-WHG": {"molecular_target": "PUM1 PUF domain R4-WHG (Homo sapiens, UniProt Q14671 828-1176, N971W;Q975G)", "procedure,_shortened": "as §1"}}, "note": "Where a chain is given by its changes, count along the chain named."}
{"sequence": "GGCUAGAACUAGUGGAUCCCCCGGCGCCCGGCGGCUCGAGCCCGGGUAAGUGUAAAUUGUCUGCAUGCCGCCGGGCGCCAUGCCUGCAGGUCGACUCUAGAAAACAUG", "values": [{"measurement": "binding signal", "setting": "PUM1 PUF domain R1-KLR", "result": "4.29 log2 enrichment (interaction score)"}, {"measurement": "binding signal", "setting": "PUM1 PUF domain R1-KRY", "result": "3.65 log2 enrichment (interaction score)"}]}
{"sequence": "GGCUAGAACUAGUGGAUCCCCCGGCGCCCGGCGGCUCGAGCCCGGGUAAGUGUAAAUGGUCUGCAUGCCGCCGGGCGCCAUGCCUGCAGGUCGACUCUAGAAAACAUG", "values": [{"measurement": "binding signal", "setting": "PUM1 PUF domain R1-GWE", "result": "2.61 log2 enrichment (interaction score)"}]}
{"sequence": "GGCUAGAACUAGUGGAUCCCCCGGCGCCCGGCGGCUCGAGCCCGGGUAAGUGUAAAUAGUCUGCAUGCCGCCGGGCGCCAUGCCUGCAGGUCGACUCUAGAAAACAUG", "values": [{"measurement": "binding signal", "setting": "PUM1 PUF domain R6-WWG", "result": "4.79 log2 enrichment (interaction score)"}, {"measurement": "binding signal", "setting": "PUM1 PUF domain R3-TRH", "result": "4.48 log2 enrichment (interaction score)"}, {"measurement": "binding signal", "setting": "PUM1 PUF domain R8-HWI", "result": "3.85 log2 enrichment (interaction score)"}, {"measurement": "binding signal", "setting": "PUM1 PUF domain R2-LWQ", "result": "1.66 log2 enrichment (interaction score)"}]}
{"sequence": "GGCUAGAACUAGUGGAUCCCCCGGCGCCCGGCGGCUCGAGCCCGGGUAAGUGAAAAUAGUCUGCAUGCCGCCGGGCGCCAUGCCUGCAGGUCGACUCUAGAAAACAUG", "values": [{"measurement": "binding signal", "setting": "PUM1 PUF domain R6-WWG", "result": "2.56 log2 enrichment (interaction score)"}, {"measurement": "binding signal", "setting": "PUM1 PUF domain R6-YWL", "result": "7.77 log2 enrichment (interaction score)"}]}
{"sequence": "GGCUAGAACUAGUGGAUCCCCCGGCGCCCGGCGGCUCGAGCCCGGGUAAGUGUAAUUAGUCUGCAUGCCGCCGGGCGCCAUGCCUGCAGGUCGACUCUAGAAAACAUG", "values": [{"measurement": "binding signal", "setting": "PUM1 PUF domain R3-TRH", "result": "1.56 log2 enrichment (interaction score)"}, {"measurement": "binding signal", "setting": "PUM1 PUF domain R3-VFF", "result": "4.71 log2 enrichment (interaction score)"}, {"measurement": "binding signal", "setting": "PUM1 PUF domain R3-RTV", "result": "2.72 log2 enrichment (interaction score)"}]}
{"sequence": "GGCUAGAACUAGUGGAUCCCCCGGCGCCCGGCGGCUCGAGCCCGGGUAAGUGUCAAUAGUCUGCAUGCCGCCGGGCGCCAUGCCUGCAGGUCGACUCUAGAAAACAUG", "values": [{"measurement": "binding signal", "setting": "PUM1 PUF domain R5-GKN", "result": "1.57 log2 enrichment (interaction score)"}]}
{"sequence": "GGCUAGAACUAGUGGAUCCCCCGGCGCCCGGCGGCUCGAGCCCGGGUAAGUGUUAAUAGUCUGCAUGCCGCCGGGCGCCAUGCCUGCAGGUCGACUCUAGAAAACAUG", "values": [{"measurement": "binding signal", "setting": "PUM1 PUF domain R5-GKN", "result": "3.34 log2 enrichment (interaction score)"}, {"measurement": "binding signal", "setting": "PUM1 PUF domain R5-LNA", "result": "4.02 log2 enrichment (interaction score)"}]}
{"sequence": "GGCUAGAACUAGUGGAUCCCCCGGCGCCCGGCGGCUCGAGCCCGGGUAAGUGUAAGUAGUCUGCAUGCCGCCGGGCGCCAUGCCUGCAGGUCGACUCUAGAAAACAUG", "values": [{"measurement": "binding signal", "setting": "PUM1 PUF domain R3-FSK", "result": "4.08 log2 enrichment (interaction score)"}, {"measurement": "binding signal", "setting": "PUM1 PUF domain R3-YYS", "result": "6.91 log2 enrichment (interaction score)"}]}
{"sequence": "GGCUAGAACUAGUGGAUCCCCCGGCGCCCGGCGGCUCGAGCCCGGGUAAGUGUAAAAAGUCUGCAUGCCGCCGGGCGCCAUGCCUGCAGGUCGACUCUAGAAAACAUG", "values": [{"measurement": "binding signal", "setting": "PUM1 PUF domain R2-LWQ", "result": "8.53 log2 enrichment (interaction score)"}]}
{"sequence": "GGCUAGAACUAGUGGAUCCCCCGGCGCCCGGCGGCUCGAGCCCGGGUAAGUGUAAAUCGUCUGCAUGCCGCCGGGCGCCAUGCCUGCAGGUCGACUCUAGAAAACAUG", "values": [{"measurement": "binding signal", "setting": "PUM1 PUF domain R1-SKR", "result": "3.09 log2 enrichment (interaction score)"}]}
{"sequence": "GGCUAGAACUAGUGGAUCCCCCGGCGCCCGGCGGCUCGAGCCCGGGUAAGUGUAUAUAGUCUGCAUGCCGCCGGGCGCCAUGCCUGCAGGUCGACUCUAGAAAACAUG", "values": [{"measurement": "binding signal", "setting": "PUM1 PUF domain R4-WHG", "result": "3.79 log2 enrichment (interaction score)"}]}
